Results on 41 compounds are retold here after PubChem BioAssay AID686979 (National Center for Advancing Translational Sciences (NCATS), 2013).

The structures appear in SMILES notation. The whole screen tested about 420,000 compounds, of which about 50,000 (12%) were called active. About 26% were inconclusive and are not listed. The call rests on the fitted dose curve; in most records, active means well fitted inhibition curve with a large enough effect; inconclusive means small, poorly fitted or top-dose-only effect; inactive means flat fitted curve, though single readings scatter. Many of the other results were omitted from the sample, so actives are more common in it than they were.
On the % scale 0 is the no-effect control and ±100 the full control effect; potency means the concentration at half of the fitted maximal effect.

The nature of this experiment: qHTS for Inhibitors of human tyrosyl-DNA phosphodiesterase 1 (TDP1): qHTS in cells in presence of CPT. Further: nearly all actives have a fitted effect of over 55% in size. Particulars: chicken DT40 Tdp1-/-;hTDP1 cells + 20 nM CPT, ATP luminescence, 48 h; series mostly up to 46.2 µM; activity change, negative = growth inhibition: at the top concentration. The essentials:
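Chicken DT40 Tdp1-/- cells complemented with human TDP1, 400 cells/well, exposed to compounds plus 20 nM camptothecin for at least 48 h at 37 C; viability read as ATP content by CellTiter-Glo luminescence.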
A general note: qHTS replaces the single test concentration by a dilution series.
Turning to `C=CCNC(=S)N/N=C/c1ccc(OCc2ccccc2)cc1`, the “activity change, negative = growth inhibition” value was -6.93% (inactive).

As to `CCNC(=O)CCc1nc(-c2ccc(C)cc2)no1`, the “activity change, negative = growth inhibition” value is 2.65% (inactive).

For the compound `CCCCNCCS(=O)(=O)NCc1ccccc1`, the “activity change, negative = growth inhibition” value is -3.55% (inactive).

For `CC(C)[C@@H]1COC(c2cccc(C3=N[C@H](C(C)C)CO3)c2)=N1`, the Potency was 20.6 µM (active).

Take `Cc1ccnc(NS(=O)(=O)c2ccc(NC(=O)c3oc4ccc(F)cc4c3C)cc2)n1`: the “activity change, negative = growth inhibition” value is -8.42% (inactive).

For the compound `CCN(CCO)C(=S)Nc1cc(C(=O)OC)ccc1C(=O)OC`, the “activity change, negative = growth inhibition” value was 0.997% (inactive).

Consider `O=C(NC(CC(=O)N1CCN(c2ccccc2)CC1)c1ccccc1)c1ccccc1Cl` (stereo unspecified), for which the “activity change, negative = growth inhibition” value is 1.37% (inactive).

`COc1ccccc1C1C2=C(COC2=O)Nc2cc3c(cc21)OCO3` (stereo unspecified): the “activity change, negative = growth inhibition” value is -8.64% (inactive).

Turning to `CCc1ccc(NC(=O)Cn2nnc(C(=O)NCc3ccc(OC)cc3)c2N)cc1`, the “activity change, negative = growth inhibition” value was -1.18% (inactive).

With `NS(=O)(=O)c1ccc2nc(NC(=O)COc3ccccc3)sc2c1`, the “activity change, negative = growth inhibition” value was -3.67% (inactive).

In the case of `Cc1[nH]c2ccccc2c1C(=O)COC(=O)C(C)C`, the “activity change, negative = growth inhibition” value was -4.53% (inactive).

On to `OC(c1ccc(Cl)c(F)c1)c1ncc(-c2ccccc2Cl)[nH]1` (stereo unspecified), for which the “activity change, negative = growth inhibition” value was -20.4% (inactive).

As to `Cc1cc(C(F)(F)F)nn1-c1nc(-c2ccco2)cc(C(F)(F)F)n1`, the “activity change, negative = growth inhibition” value is -1.24% (inactive).

Take `COc1cccc2c1CCC(NC(C)=O)C2=O` (stereo unspecified): the “activity change, negative = growth inhibition” value was -24% (inactive).

As for `CCOCCCNC(=O)c1ccc(CS(=O)(=O)c2cccc(C(F)(F)F)c2)o1`, the “activity change, negative = growth inhibition” value was -0.971% (inactive).

On to `CSc1cccc(NC(=O)CN2C(=O)COc3ccc(S(=O)(=O)N4CCOCC4)cc32)c1`, for which the “activity change, negative = growth inhibition” value is -17.9% (inactive).

Regarding `CCN(c1ccccc1)S(=O)(=O)c1ccc(OCC(=O)N2CCCC2)cc1`, the “activity change, negative = growth inhibition” value was -7.32% (inactive).

In the case of `Cc1ccc(CNC(=O)CSc2nnc3c(n2)[nH]c2ccc(F)cc23)cc1`, the “activity change, negative = growth inhibition” value is 9.5% (inactive).

In the case of `CCOC(=O)Cc1cc(=O)[nH]c(/N=C(\N)Nc2ccc(OC)cc2)n1`, the “activity change, negative = growth inhibition” value was -18.9% (inactive).

Regarding `CC1CCCCN1S(=O)(=O)CCNC(=O)c1ccccc1` (stereo unspecified), the “activity change, negative = growth inhibition” value was -22.8% (inactive).

With `O=C(CNS(=O)(=O)c1ccc2c(c1)OCCCO2)N1CCN(c2ccc(F)cc2)CC1`, the Potency is 20.6 µM (active).

On to `COc1ccc(C(=O)C2CCCN(C(=O)c3ccc(OC)o3)C2)c(C)c1` (stereo unspecified), for which the Potency is 20.6 µM (active).

`Cc1ccc2[nH]c(=O)c(CC=C(Cl)Cl)c(C)c2c1`: the “activity change, negative = growth inhibition” value was -6% (inactive).

Consider `Cc1cccc(Nc2cc(C)nc(-n3nc(C)cc3C)n2)c1`, for which the Potency was 3.26 µM (active).

As to `CCNC(=O)N1CCNC(=O)C1CC(=O)Nc1ccc(C(=O)OCC)cc1` (stereo unspecified), the “activity change, negative = growth inhibition” value is 5.76% (inactive).

`Cc1ccc2c(c1)-c1c(cnn1CC(=O)Nc1ccccc1C#N)CO2`: the “activity change, negative = growth inhibition” value is -15.2% (inactive).

In the case of `O=C(COC(=O)COc1ccccc1F)Nc1cccc(S(=O)(=O)N2CCCCC2)c1`, the “activity change, negative = growth inhibition” value was -15.3% (inactive).

For the compound `Cc1ccc(C2(C(F)(F)F)N=C3Sc4cc(C)cc(C)c4N3C(=O)N2)cc1` (stereo unspecified), the “activity change, negative = growth inhibition” value was -24% (inactive).

Consider `O=C(NC1=NCCS1)c1ccc(Cl)s1`, for which the “activity change, negative = growth inhibition” value was -8.25% (inactive).

In the case of `O=C(NCCCO)C(=O)Nc1c2c(nn1-c1ccccc1)CSC2`, the “activity change, negative = growth inhibition” value is -5.46% (inactive).

Regarding `COC(=O)c1ccc(-c2c(-c3ccccc3)ncc3cc(OC)c(OC)cc23)cc1`, the Potency is 20.6 µM (active).

For `CC(=O)N1CCN(CC(=O)Nc2ccc(C)c(F)c2)CC1`, the “activity change, negative = growth inhibition” value was -19.2% (inactive).

In the case of `S=c1[nH]nc(-c2ccccc2)n1/N=C/c1c[nH]c2ccccc12`, the “activity change, negative = growth inhibition” value is -3.77% (inactive).

As to `CCNC(=O)c1cc2n(n1)CCCN(Cc1ccc(C)cc1)C2=O`, the “activity change, negative = growth inhibition” value is -16.7% (inactive).

`COc1cccc(-c2cccc(NC(=O)C3CCN(C4CCC4)CC3)c2)c1`: the “activity change, negative = growth inhibition” value is 0.465% (inactive).

Take `Cc1ccc(-c2cc(=O)c3ccc(F)cc3[nH]2)cc1`: the Potency was 18.4 µM (active).

Consider `O=C(NCC(=O)N1CCC2(CC1)NCCc1[nH]cnc12)c1ccc(Br)cc1`, for which the “activity change, negative = growth inhibition” value was -15.1% (inactive).

`NC(=O)C1=C[C@H](c2csc3ccccc23)C[C@H](OCc2ccc(CO)cc2)O1`: the Potency was 14.6 µM (active).

Turning to `O=C(NCC1CCCO1)c1cc2c(s1)CCCC2` (stereo unspecified), the “activity change, negative = growth inhibition” value was -4.2% (inactive).

Consider `O=C(N/N=C/c1cc2c(cc1Br)OCO2)C1COc2ccccc2O1` (stereo unspecified), for which the “activity change, negative = growth inhibition” value was -12.4% (inactive).

Turning to `Cc1c(S(=O)(=O)NC(C)c2ccccc2)c(=O)n(C)c(=O)n1C` (stereo unspecified), the “activity change, negative = growth inhibition” value is 1.47% (inactive).
